Results reported in the OligoGym collection.

target: HCK; assay: pooled miR-30 sensor sort-seq; sequence = guide strand; conditions: shRNA
Note: reference of the scale not given here.

Sequence | sensor-assay potency score (higher = more potent)
TTTAGTGGTCTCGCTATCCCGG | -0.689
TTTGAGAATGTATTGCCTCCGA | -0.315
TTCCCTTCCAAATCACAGCTGT | 0.224
TTTGACCAGCTTGTCATGCTGC | 0.268
TTGTTGTAGGTGGCCATCCAGA | -1.38
TCGTTGTCCTCAATGACCCGGG | -0.328
TTCTTCTCCAGCTTGAGGGATT | -0.963
TTCCTCTAGGACCACCATCTGG | -1.25
TTGGTGTGCTTGTTGTAGGTGG | -0.387
TAGTGGTCTCGCTATCCCGGAT | -0.53
TGATGTTGTAGAGCTCCTCTGG | -0.148
TTAGTGGTCTCGCTATCCCGGA | -1.31

target: HCST; assay: as above; conditions: shRNA

Sequence | sensor-assay potency score (higher = more potent)
TCTCTCCTGGAGTCGTCTGAGC | -1.45
TTTGCCATCTTCTTGGGCGGGG | 0.0264
TTGCCATCTTCTTGGGCGGGGC | -1.23
TTGATGTAGACTTTGCCATCTT | -0.308
AGACTTTGCCATCTTCTTGGGC | -0.803
ATGAGCAGCGATGCCACCGCAT | -1.5
TCTCTCTCCTGGAGTCGTCTGA | -1.08
AACAAGAGCCTGAAGTGCCAGG | -0.933
TAGACTTTGCCATCTTCTTGGG | -0.36
TGTTGATGTAGACTTTGCCATC | -1.89
TAGACTTTGCCATCTTGGGCGG | -0.81
TGTAGACTTTGCCATCTTCTTG | -1.11

target: HDGF; assay: as above; conditions: shRNA

Sequence | sensor-assay potency score (higher = more potent)
TTTCTCGTTCTTCTCCTTGGCT | -0.305
TCTGGTGACAACACTGAGGGGG | 0.602
TTTCTCTCTGTCCTCTCAGTGG | -1.16
TTCCCTTCCTCGTCGCTGCTGC | -0.283
TTCTCGTTCTTCTCCTTGGCTG | -0.535
TCTGGGAGGACTGATAGCCGGA | -0.805
TTCTTTTCCACCTCCATAGGAA | -0.534
TTCCACACAGCTCTTTTTCTGG | -0.811
TAGAACTGAAATCATCTACGGT | -0.169
TAAGGGAAGAGGTCTTTGGGGC | -0.718
TCAGGCATCTCGTCAATCCGGG | -0.426
TTCTCAGAGCTAAACTTCCAAA | -1.28
